Laboratory results published in PubChem BioAssay (EPA / NIEHS).
Active and inactive are the calls of the source. The calls were made as follows: active = hit-call score of the fitted dose curve at least 0.9, where 1 is the maximum; inactive = score below 0.9. Peptide text beside a SMILES is read from it.

The compounds below were run against X-box-binding protein 1 (Homo sapiens) (UniProt P17861) (assay: ATG_Xbp1_CIS: Attagene CIS-FACTORIAL HepG2 Assay for human X-box Binding Protein 1 (XBP1) (AID 2282972)). Settings: HepG2 XBP1 cis-element reporter, Attagene multiplex; actives raise or lower the signal.
Chain of X-box-binding protein 1 (Homo sapiens) (P17861 whole entry, looked up): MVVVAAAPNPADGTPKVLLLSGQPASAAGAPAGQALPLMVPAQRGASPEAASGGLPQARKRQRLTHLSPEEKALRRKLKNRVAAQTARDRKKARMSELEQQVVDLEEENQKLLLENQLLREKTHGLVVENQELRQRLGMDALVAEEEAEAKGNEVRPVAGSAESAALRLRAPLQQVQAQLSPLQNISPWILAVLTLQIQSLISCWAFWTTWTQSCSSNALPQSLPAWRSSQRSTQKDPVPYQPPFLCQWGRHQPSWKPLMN
Description: ATG_CIS is a cell-based, multiplexed-readout assay that uses HepG2, a human liver cell line, with measurements taken at 24 hours after chemical dosing in a 24-well plate.ATG_Xbp1_CIS is one of 52 assay component(s) measured or calculated from the ATG_CIS assay. It is designed to make measurements of mRNA induction, a form of inducible reporter, as detected with fluorescence intensity signals by Reverse transcription polymerase chain reaction (RT-PCR) and Capillary electrophoresis technology.Data from the assay component ATG_Xbp1_CIS was analyzed into 1 assay endpoint. This assay endpoint, ATG_Xbp1_CIS, was analyzed with bidirectional fitting relative to DMSO as the negative control and baseline of activity. Using a type of inducible reporter, measures of mRNA for gain or loss-of-signal activity can be used to understand the reporter gene at the transcription factor-level as they relate to the gene XBP1. Furthermore, this assay endpoint can be referred to as a primary readout, because this assay has produced multiple assay endpoints where this one serves a reporter gene function. To generalize the intended target to other relatable targets, this assay endpoint is annotated to the dna binding intended target family, where the subfamily is basic leucine zipper.
Human liver HepG2 cells are transiently transfected with multiple reporter transcription units (MRTUs) in 6-well plates using FuGene 6 reagent (Roche; 3 ml FuGene/1 mg DNA). The MRTU constructs are regulated by a cis-regulating element (promoter). […] A major difference between the CIS and TRANS system is that in CIS activities of endogenous TFs are measured, whereas the TRANS assay evaluates changes in activities of exogenous, chimeric NR-Gal4 proteins. […] At the end of 24 hour incubation, total RNA was isolated using TriZol reagent (Invitrogen). The isolated RNA is then reverse-transcribed using oligo(dT) primer and Mo-MLV reverse transcriptase (Invitrogen) with DNAse I (Ambion) treatment for 30 min. The one-tenth of the produced cDNA was amplified by PCR using Taq DNA polymerase (Invitrogen) and two reporter sequence-specific primers. The PCR products were fluorescently labeled by primer extension with 6-arboxyfluorescein (6-FAM) 5'-labeled reporter sequence-specific primer (2 min at 95 C, 20 s at 68 C and 10 min at 72 C) and these products were digested with 5U of HpaI (New England Biolabs) for 2h at 37 C. The fragments were purified using Qiaquick PCR columns (Qiagen), analyzed on an ABI 3130xL genetic analyzer (Applied Biosystems) with peak positions identified by using a set of X-rhodamine (ROX)-labeled MapMarker1000 molecular weight standards (BioVentures). The raw capillary electrophoresis data was processed using Attagraph software (Attagene).
`CC(C)CCCCCOC(=O)CS` was tested, and the outcome was “inactive”.
In the case of `CCCCC1CCC(=O)O1` (stereo not given), the outcome is reported as “inactive”.
`CCC1COC(=O)O1` (stereo not given) was tested, and the outcome was “inactive”.
For `Oc1ccc(/C=C/c2cc(O)cc(O)c2)cc1`, the outcome was “inactive”.
For `CCC(C)c1ccccc1` (stereo not given), the outcome was “inactive”.
With `[Cl][Sc]([Cl])[Cl]` the outcome was “inactive”.
For `CC1C(C)(C)C2=C(C(=O)CCC2)C1(C)C` (stereo not given), the outcome was “inactive”.
In the case of `COCC(=O)O`, the outcome is reported as “inactive”.
With `CCOC(=O)C1=NN(c2ccc(Cl)cc2Cl)C(C)(C(=O)OCC)C1` (stereo not given) the outcome was “inactive”.
`CC(=O)CCC=C(C)C` was tested, and the outcome was “inactive”.
`CC1CCC(=O)C1=O` (stereo not given) was tested, and the outcome was “inactive”.
With `CC(C)(C)N` the outcome was “inactive”.
With `CCCCCCCCCCCC(=O)OCC` the outcome was “inactive”.
With `CCCCOC(=O)C(C)CC` (stereo not given) the outcome was “inactive”.
In the case of `c1ccc(-c2nc3ccccc3[nH]2)cc1`, the outcome is reported as “inactive”.
In the case of `CO[Si](CCCS)(OC)OC`, the outcome is reported as “inactive”.
With `CCCCC(CC)COS(=O)(=O)O` (stereo not given) the outcome was “inactive”.
`CCCCCCCCCCCCCc1ccccc1` was tested, and the outcome was “inactive”.
In the case of `CCCCC(=O)O`, the outcome is reported as “inactive”.
`CC(C)=NNC(N)=S` was tested, and the outcome was “inactive”.
In the case of `C=C(C)OC(C)=O`, the outcome is reported as “inactive”.
In the case of `CC1=CP(=O)(c2ccccc2)CC1` (stereo not given), the outcome is reported as “inactive”.
With `Nc1ccc(C(=O)O)cc1` the outcome was “inactive”.
`CCCCCCOC(=O)CCCCC(=O)OCCCCCC` was tested, and the outcome was “inactive”.
In the case of `CCCCCCCC(=O)OCC(COC(=O)CCCCCCC)OC(=O)CCCCCCC`, the outcome is reported as “inactive”.
`CC(=O)OCCc1ccccc1` was tested, and the outcome was “inactive”.
`C[Si](C)(C)N[Si](C)(C)C` was tested, and the outcome was “inactive”.
For `CCOC(=O)[C@H](O)[C@@H](O)C(=O)OCC`, the outcome was “inactive”.
With `C=C[C@@]1(C)CC(=O)[C@]2(O)[C@@]3(C)[C@@H](O)CCC(C)(C)[C@@H]3[C@H](O)[C@H](OC(C)=O)[C@@]2(C)O1` the outcome was “inactive”.
With `CCCCOCCOC(=O)COc1ccc(Cl)cc1Cl` the outcome was “inactive”.
In the case of `CC1(C)[C@@H]2CC[C@@]1(C)C(=O)C2`, the outcome is reported as “inactive”.
With `CCOC(=O)C1=NOC(c2ccccc2)(c2ccccc2)C1` the outcome was “inactive”.
For `CC(=O)C(C)C`, the outcome was “inactive”.
`CC/C=C\CCOC(=O)c1ccccc1O` was tested, and the outcome was “inactive”.
In the case of `CC(C)[N+](C)(CCOC(=O)C1c2ccccc2Oc2ccccc21)C(C)C`, the outcome is reported as “inactive”.
With `CC(C)(C)C1CCC(=O)CC1` the outcome was “inactive”.
For `Cc1ccc(S(=O)(=O)N=C=O)cc1`, the outcome was “inactive”.
For `Cn1ccnc1`, the outcome was “inactive”.
With `COc1cc(O)c(C(=O)c2ccccc2)cc1S(=O)(=O)O` the outcome was “inactive”.
For `COC(=O)[C@H](Cc1ccccc1)NC(=O)[C@@H](N)CC(=O)O` (H-Asp-Phe-OMe), the outcome was “inactive”.
